According to ChEMBL document CHEMBL5606458, “ASAP - ZIKV NS2B-NS3 protease fluorescence single point” (2024):
Screen size: about 2,700 compounds; about 160 (5.9%) showed an effect of 50% or more. This is one part of a sample in which strong results are shown more often than they occur.

Target: Nonstructural protein 3 (Zika virus) (UniProt A0A024AXB9)
Sequence (A0A024AXB9 as listed by the source): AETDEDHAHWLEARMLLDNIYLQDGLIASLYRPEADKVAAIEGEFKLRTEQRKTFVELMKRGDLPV

## Cc1cnccc1NC(=O)c1cccn(CC2CCNCC2)c1=O
PRVABC59, Concentration 49.5 uM, Number of replicates 2.0, Standard deviation 3.2606712103202136 %
  inhibition: 0.531%
PRVABC59, Concentration 99.01 uM, Number of replicates 2.0, Standard deviation 2.3019517896210857 %
  inhibition: 3.91%
PRVABC59, Concentration 198.0 uM, Number of replicates 2.0, Standard deviation 2.0430462280295743 %
  inhibition: 7.25%

## c1ccc2c([C@H]3CCN(CC[C@H]4CCCOC4)C3)c[nH]c2c1
PRVABC59, Concentration 49.5 uM, Number of replicates 2.0, Standard deviation 1.010318627219257 %
  inhibition: 5.96%
PRVABC59, Concentration 99.01 uM, Number of replicates 2.0, Standard deviation 2.5976606536818863 %
  inhibition: 9.61%
PRVABC59, Concentration 198.0 uM, Number of replicates 2.0, Standard deviation 2.1960692966802595 %
  inhibition: 20.4%

## CCn1ccnc(N2CC[C@H](c3ccn[nH]3)C2)c1=O
PRVABC59, Concentration 49.5 uM, Number of replicates 2.0, Standard deviation 1.2586397664505307 %
  inhibition: 6.21%
PRVABC59, Concentration 99.01 uM, Number of replicates 2.0, Standard deviation 2.3660377586558408 %
  inhibition: 15.1%
PRVABC59, Concentration 198.0 uM, Number of replicates 2.0, Standard deviation 2.03279173119948 %
  inhibition: 28.1%

## NCc1cccc(NC(=O)[C@@H](NC(=O)OCc2ccccc2)c2ccc(F)cc2)c1
PRVABC59, Concentration 49.5 uM, Number of replicates 2.0, Standard deviation 0.5315909510099626 %
  inhibition: 1.43%
PRVABC59, Concentration 99.01 uM, Number of replicates 2.0, Standard deviation 0.7442277023062145 %
  inhibition: 8.36%
PRVABC59, Concentration 198.0 uM, Number of replicates 2.0, Standard deviation 0.5134389777058966 %
  inhibition: 25.7%

## C[C@@H](C(=O)Nc1cccc(CN)c1)c1ccc(OCc2ccccc2)cc1
PRVABC59, Concentration 49.5 uM, Number of replicates 2.0, Standard deviation 0.17467234529733644 %
  inhibition: -0.009%
PRVABC59, Concentration 99.01 uM, Number of replicates 2.0, Standard deviation 10.257482850017862 %
  inhibition: 21.6%
PRVABC59, Concentration 198.0 uM, Number of replicates 2.0, Standard deviation 0.22285904793408415 %
  inhibition: 62.2%

## NCc1cccc(CNC(=O)[C@@H](NC(=O)OCc2ccccc2)c2ccc(OCc3ccccc3)cc2)c1
PRVABC59, Concentration 49.5 uM, Number of replicates 2.0, Standard deviation 0.160775728553173 %
  inhibition: 99.2%
PRVABC59, Concentration 99.01 uM, Number of replicates 2.0, Standard deviation 0.12446874737194843 %
  inhibition: 99%
PRVABC59, Concentration 198.0 uM, Number of replicates 2.0, Standard deviation 0.3293253590204834 %
  inhibition: 98.1%

## NCc1cccc(NC(=O)[C@@H](NC(=O)OCc2ccccc2)c2ccc(F)c(F)c2)c1
PRVABC59, Concentration 49.5 uM, Number of replicates 2.0, Standard deviation 0.33969955290034887 %
  inhibition: -2.45%
PRVABC59, Concentration 99.01 uM, Number of replicates 2.0, Standard deviation 0.8168349211729018 %
  inhibition: 6.3%
PRVABC59, Concentration 198.0 uM, Number of replicates 2.0, Standard deviation 1.2939689407463024 %
  inhibition: 43.9%

## CCCCCC(=O)N[C@H](C(=O)NCc1ccc(NC(=N)N)cc1)c1ccc(OCc2ccccc2)cc1
PRVABC59, Concentration 49.5 uM, Number of replicates 2.0, Standard deviation 4.889627391275408 %
  inhibition: 4.26%
PRVABC59, Concentration 99.01 uM, Number of replicates 2.0, Standard deviation 2.962062980256652 %
  inhibition: 19.3%
PRVABC59, Concentration 198.0 uM, Number of replicates 2.0, Standard deviation 2.9458988209157537 %
  inhibition: 67.5%

## NCc1cccc(NC(=O)c2ccc(OCc3ccccc3)cc2)c1
PRVABC59, Concentration 49.5 uM, Number of replicates 2.0, Standard deviation 1.3665778981704908 %
  inhibition: 1.2%
PRVABC59, Concentration 99.01 uM, Number of replicates 2.0, Standard deviation 3.6407499729049095 %
  inhibition: 22.5%
PRVABC59, Concentration 198.0 uM, Number of replicates 2.0, Standard deviation 29.263434924261905 %
  inhibition: 26.6%

## NCc1cccc(NC(=O)[C@@H](NC(=O)OCc2ccccc2)c2ccc(Br)cc2)c1
PRVABC59, Concentration 49.5 uM, Number of replicates 2.0, Standard deviation 0.867338983981324 %
  inhibition: 10%
PRVABC59, Concentration 99.01 uM, Number of replicates 2.0, Standard deviation 0.4728161592371566 %
  inhibition: 98.2%
PRVABC59, Concentration 198.0 uM, Number of replicates 2.0, Standard deviation 0.18671930544775084 %
  inhibition: 97.9%

## NCc1cccc(NC(=O)Cc2ccc(OCc3ccccc3)cc2)c1
PRVABC59, Concentration 49.5 uM, Number of replicates 2.0, Standard deviation 0.6755896628980406 %
  inhibition: -0.82%
PRVABC59, Concentration 99.01 uM, Number of replicates 2.0, Standard deviation 0.4165875428765907 %
  inhibition: 8.98%
PRVABC59, Concentration 198.0 uM, Number of replicates 2.0, Standard deviation 2.4964043674210097 %
  inhibition: 40.9%

## c1ccc2c([C@H]3CCN(CCC4CCOCC4)C3)c[nH]c2c1
PRVABC59, Concentration 49.5 uM, Number of replicates 2.0, Standard deviation 1.2406953242285323 %
  inhibition: 12.1%
PRVABC59, Concentration 99.01 uM, Number of replicates 2.0, Standard deviation 0.23839741086829247 %
  inhibition: 18.5%
PRVABC59, Concentration 198.0 uM, Number of replicates 2.0, Standard deviation 0.8459297336369422 %
  inhibition: 27.9%

## O=S(=O)(Nc1ccc(Oc2ccccc2Cl)cc1)c1c[nH]c2ccc(Cl)cc12
PRVABC59, Concentration 49.5 uM, Number of replicates 2.0, Standard deviation 1.8433959322838933 %
  inhibition: 11%
PRVABC59, Concentration 99.01 uM, Number of replicates 2.0, Standard deviation 3.1252865977713378 %
  inhibition: 14.3%
PRVABC59, Concentration 198.0 uM, Number of replicates 2.0, Standard deviation 3.9544884158217 %
  inhibition: 39%

## O=C1NCc2ccccc2C12CCN(Cc1cc3ccc(F)cc3[nH]1)CC2
PRVABC59, Concentration 49.5 uM, Number of replicates 2.0, Standard deviation 3.3747851513626115 %
  inhibition: 6.9%
PRVABC59, Concentration 99.01 uM, Number of replicates 2.0, Standard deviation 2.4802388593809592 %
  inhibition: 13.2%
PRVABC59, Concentration 198.0 uM, Number of replicates 2.0, Standard deviation 2.1357042200194405 %
  inhibition: 18.5%

## CCCCCC(=O)N[C@H](C(=O)NCc1cccc(CN)c1)c1ccc(OCc2ccccc2)cc1
PRVABC59, Concentration 49.5 uM, Number of replicates 2.0, Standard deviation 0.8118332703664171 %
  inhibition: -3.7%
PRVABC59, Concentration 99.01 uM, Number of replicates 2.0, Standard deviation 11.543494465765306 %
  inhibition: 89.7%
PRVABC59, Concentration 198.0 uM, Number of replicates 2.0, Standard deviation 0.4445743989869767 %
  inhibition: 99%

## CCCCCC(=O)N[C@H](C(=O)NCc1ccc(N)nc1)c1ccc(OCc2ccccc2)cc1
PRVABC59, Concentration 49.5 uM, Number of replicates 2.0, Standard deviation 0.04494641077638166 %
  inhibition: -2.18%
PRVABC59, Concentration 99.01 uM, Number of replicates 2.0, Standard deviation 0.3023657059020049 %
  inhibition: 1.76%
PRVABC59, Concentration 198.0 uM, Number of replicates 2.0, Standard deviation 0.018387068425059654 %
  inhibition: -1.18%

## NCc1ccc(NC(=O)[C@@H](NC(=O)OCc2ccccc2)c2ccc(OCc3ccccc3)cc2)cc1
PRVABC59, Concentration 49.5 uM, Number of replicates 2.0, Standard deviation 1.551749181482573 %
  inhibition: 7.22%
PRVABC59, Concentration 99.01 uM, Number of replicates 2.0, Standard deviation 2.287213711046402 %
  inhibition: 11.8%
PRVABC59, Concentration 198.0 uM, Number of replicates 2.0, Standard deviation 0.9961100816492645 %
  inhibition: 23%

## NC1(c2cccc(NC(=O)[C@@H](NC(=O)OCc3ccccc3)c3ccc(OCc4ccccc4)cc3)c2)CCC1
PRVABC59, Concentration 49.5 uM, Number of replicates 2.0, Standard deviation 2.468656231060589 %
  inhibition: 14.2%
PRVABC59, Concentration 99.01 uM, Number of replicates 2.0, Standard deviation 1.4495575723595426 %
  inhibition: 30.7%
PRVABC59, Concentration 198.0 uM, Number of replicates 2.0, Standard deviation 0.13484294125181392 %
  inhibition: 82.7%

## NCc1cccc(NC(=O)[C@@H](NC(=O)OCc2ccccc2)c2ccc(OCc3ccccc3)cc2)c1
PRVABC59, Concentration 49.5 uM, Number of replicates 2.0, Standard deviation 0.012122107981309298 %
  inhibition: 99.6%
PRVABC59, Concentration 99.01 uM, Number of replicates 2.0, Standard deviation 0.01616281064174573 %
  inhibition: 99.1%
PRVABC59, Concentration 198.0 uM, Number of replicates 2.0, Standard deviation 0.06465124256698292 %
  inhibition: 97.8%

## CCCCCC(=O)N[C@H](C(=O)N1CCC(CN)CC1)c1ccc(OCc2ccccc2)cc1
PRVABC59, Concentration 49.5 uM, Number of replicates 2.0, Standard deviation 1.1847944417619873 %
  inhibition: 5.06%
PRVABC59, Concentration 99.01 uM, Number of replicates 2.0, Standard deviation 0.3935504126553241 %
  inhibition: 10.8%
PRVABC59, Concentration 198.0 uM, Number of replicates 2.0, Standard deviation 0.8347422741682105 %
  inhibition: 26.5%
